About 83,000 compounds went through this panel and 20% of them were active in at least one assay; those are over-represented in the sample as a whole.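 Cells were grown in 96-well plates and exposed to the test compound at a single concentration for 48 hours; results are reported as percent growth, with values below 10 considered active.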 Unmarked numbers belong to inactive results. The source made the active and inactive calls.

The test system of the assay is 786-0 renal. Briefly: NCI-60 one-dose screen, 48 h (100 = growth as untreated, 0 = no growth, -100 = all killed). Particulars: 10 µM unless noted.
Take `Cc1ccc(NC(=O)CN2CCN(c3ncnc4c3cnn4-c3ccccc3)CC2)cc1`: the growth was 105%.

In the case of `COc1cc(OC)cc(C(=O)Nc2cccc(-c3cn(-c4ccc(S(N)(=O)=O)cc4)nn3)c2)c1`, the growth is 74.6%.

As to `CCN(CC)c1ccc(/C=N/Nc2nc(-c3ccc(Br)cc3)cs2)c(O)c1`, the growth was 49.9%.

As to `Cn1cc(-c2cc(N)n3nc(-c4c[nH]c5ccccc45)cc3n2)c2cc(Br)cnc21`, the growth is -77% (active).

Turning to `C#C[C@]1(O)CC[C@H]2[C@@H]3CC=C4c5sc(-c6ccc(O)c(O)c6)nc5CC[C@]4(C)[C@H]3CC[C@@]21C`, the growth was -88.3% (active).

On to `Cc1ccc(NCC(=O)Cn2cc(COc3ccc(C=Nc4cnc5ccccc5c4)cc3)nn2)cc1`, for which the growth was 107%.

For `CN(C)CCOc1ccc(C(=O)C2[C@H](c3ccc(Cl)cc3)[C@@H](c3ccccc3)NC23C(=O)Nc2ccccc23)cc1` (some centres not stated), the growth is 40.8%.

`CC(C)(C)OC(=O)/C=C/c1cccc2c1C(=O)NC(C)(c1cc3cc(Cl)ccc3oc1=O)N2` (configuration not stated): the growth was 54.5%.

Take `CCOC(=O)/C=C/c1cccc2c1C(=O)NC(C)(c1cc3cc(Cl)ccc3oc1=O)N2` (configuration not stated): the growth is 31.4%.

In the case of `N=C1N=C(SCc2nc3ccccc3[nH]2)NC(=O)/C1=C/c1ccc(Cl)cc1`, the growth is 118%.

`CC(C)CSc1nc(NCCc2c[nH]c3ccccc23)c(C#N)c(-c2ccccc2)n1`: the growth was 47.1%.

`COc1cc(-c2cc(-c3cccc(OCC(=O)O)c3)[nH]c(=O)c2C#N)cc(OC)c1OC`: the growth is 95.8%.

As to `COc1ccc(C(SCCNCc2cc(N(C)C)ccn2)(c2ccccc2)c2ccccc2)cc1`, the growth was -23.1% (active).

As for `Cc1cccc(-c2nc(Nc3ccc(C)c(S(N)(=O)=O)c3)c3ccccc3n2)c1`, the growth was 10.8%.

`Cn1cc(-c2cc(N)n3nc(-c4cn(C)c5ccccc45)cc3n2)c2cc(Br)ccc21`: the growth is -85% (active).

On to `CC12CC[C@@H]3[C@]4(C)COC(c5cn[nH]c5-c5cccc(Cl)c5)O[C@@H]4CC[C@@]3(C)[C@@H]1CC(C1=CCOC1=O)O2` (some centres not stated), for which the growth was 47.5%.

As for `Cc1ccc(C2CC(c3ccc(S(=O)(=O)NCCNc4nc(Nc5ccc(F)cc5)nc(N(C)C)n4)cc3)=Nc3c(N)nc(N)nc3N2)cc1` (configuration not stated), the growth is 42%.

On to `O=C(NN1C(=O)/C(=C/C=C/c2ccc([N+](=O)[O-])o2)SC1=S)c1ccc(Cl)cc1`, for which the growth was -82.3% (active).

On to `COc1ccc(NC(=O)Cn2c3c(sc2=O)[C@H]2[C@@H](O)[C@@H](O)[C@H](O)[C@@H]2CS3)cc1`, for which the growth was 104%.

With `CC1(C)CC[C@]2(C(=O)O)CC[C@]3(C)C(=CCC4[C@@]5(C)C[C@@H](O)[C@@H]6OC(c7ccco7)OC[C@@]6(C)C5CC[C@]43C)C2C1` (some centres not stated), the growth was 42.7%.

As to `C#CCOc1ccc(/C=N/Nc2nc(-c3ccc(Cl)cc3)cs2)cc1OC`, the growth is 69.2%.

With `CCCCCCCCOc1cccc(S(=O)(=O)Nc2ccc(C)cc2C(=O)O)c1`, the growth was 99.4%.

With `Nc1nnc(-c2c[nH]c3ccc(Br)cc23)c(-c2c[nH]c3ncc(Br)cc23)n1`, the growth is 34.7%.

As for `O=C(c1ccccc1)c1ccc2nc(-c3ccc(F)cc3)[nH]c2c1`, the growth was 39%.

Regarding `Cn1cc(-c2cc(N)n3nc(-c4cn(C)c5ccc(Cl)cc45)cc3n2)c2ccccc21`, the growth is 88.4%.

In the case of `O=C(CSc1nc2ccccc2c(=O)[nH]1)NCCN1CCCCC1`, the growth is 102%.

Take `CCCn1cc(-c2nc(Nc3ccc(C(=O)NCCCCNc4cccc5c4C(=O)N(C4CCC(=O)NC4=O)C5=O)cc3)nc3[nH]ccc23)cn1` (configuration not stated): the growth is 22.9%.

As to `CCOC(=O)C1=C(N)N(c2ccccc2)C2=C(C(=O)CC(C)(C)C2)C1c1ccccc1Cl` (configuration not stated), the growth was 79.4%.

Take `Cc1ccc(-c2nc(C#N)c(S(=O)(=O)N3CCN(S(=O)(=O)c4ccc(Cl)cc4)CC3)o2)cc1`: the growth is 49.1%.

In the case of `O=c1[nH]c2ccc(Cl)cc2cc1CSc1nccc(-c2ccc(Cl)cc2)n1`, the growth was 49.8%.

As for `CC1(C)CC[C@]2(C(=O)O)CC[C@]3(C)C(=CCC4[C@@]5(C)C[C@@H](O)[C@@H]6OC(c7ccc(F)cc7)OC[C@@]6(C)C5CC[C@]43C)C2C1` (some centres not stated), the growth is 39.6%.

On to `C=C1CC[C@@H]2[C@]3(C)COC(c4ccccc4)O[C@@H]3CC[C@@]2(C)[C@@H]1C/C=C1/C(=O)OCC1OC(C)=O` (some centres not stated), for which the growth is -95.6% (active).

These data come from PubChem BioAssay (NCI).
